Hits are enriched below; roughly 21% of the tested compounds scored in any of these assays.
DRD3 agonist = agonists of human D3 dopamine receptor | P35462 | D3R DiscoveRx beta-arrestin cells, luminescence, 90 min | max activation, % | 0.58% of 410,000 active | AID 652048; in the data active means max activation above about 30%; further: 0% is about no effect
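Agonist-mode cell screen: cells plated at 1500/well and incubated overnight at 37 °C, then exposed to library compounds for 90 min at 37 °C. Detection reagent was added for 30–60 min at room temperature, and luminescence was read.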
DT40 TDP1 CPT = DT40-hTDP1 cell growth loss with CPT. Potency, µM (titrated, usually from 46.2 µM), for inactives: at the top dose activity change, negative = growth inhibition, usual class: inhibitors. 12% of 420,000 active. chicken DT40 Tdp1-/-;hTDP1 cells + 20 nM CPT, ATP luminescence, 48 h; further: potency means the concentration at half of the fitted maximal effect; on the % scale 0 is the no-effect control and ±100 the full control effect; nearly all actives have a fitted effect of over 55% in size
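Chicken DT40 Tdp1-/- cells stably complemented with human TDP1 were seeded at 400 cells/well in medium containing 20 nM camptothecin, exposed to pin-transferred compounds, and grown at 37 °C for at least 48 hr. Viability was read as ATP luminescence.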
D3 antag = antagonists of human D3 dopamine receptor; P35462; D3R cells, DiscoveRx beta-arrestin luminescence, antagonist mode; stronger effect = lower value; max response, negative = inhibition, %; 2.5% of 360,000 active; in the data active means max response below about -50%; inconclusive means no clear call, values can overlap the other calls; further: on the % scale 0 is the no-effect control and ±100 the full control effect
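Cells plated overnight at 1500 cells/well, then exposed to library compounds with dopamine controls for 90 minutes at 37 degrees C. DiscoveRx reagent added for 30–60 minutes at room temperature; luminescence read, quantitative HTS format.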
TDP1 cell noCPT = qHTS for Inhibitors of human tyrosyl-DNA phosphodiesterase 1 (TDP1): qHTS in cells in absence of CPT | 15% of 420,000 active | Potency, µM (titrated, usually from 46.2 µM), for inactives: top-dose activity change, negative = growth inhibition, actives largely listed as inhibitors | DT40 Tdp1-/- hTDP1 cells, no CPT, ATP luminescence, 48 h; further: potency means the concentration at half of the fitted maximal effect; on the % scale 0 is the no-effect control and ±100 the full control effect; nearly all actives have a fitted effect of over 55% in size
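Readout: luminescence from CellTiter-Glo after 30 min in the dark at RT. Cells: DT40 Tdp1-/- with stable hTDP1, 400/well. Exposure: compounds alone, ≥48 hr, 37 °C.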
IL1B secr inh = inhibitors of inflammasome signaling (IL-1 beta secretion); activity change, % at 57.5 µM; AID 743279; THP-1 LPS/ATP IL-1B secretion, AlphaLISA, 16 h; stronger effect = lower value; 4.7% of 360,000 active; in the data active means activity change below about -50%; inconclusive means mostly about -30% to -49%; further: on the % scale 0 is the no-effect control and ±100 the full control effect
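THP-1 cells pretreated 1 hr with compounds (up to 57.5 uM final), then stimulated with LPS (250 ng/mL final) plus ATP (1.25 mM final); secreted IL-1B measured by AlphaLISA after 16 hr, decreased signal indicating inhibition.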
ClpP mod = qHTS Assay for Activators of ClpP; ATP-dependent Clp protease proteolytic subunit (Bacillus subtilis (strain 168)), P80244; purified B. subtilis ClpP, FRET peptide cleavage, 20 min; Potency, µM (series often up to 57.5 µM), inactives show at the highest dose activity change, negative = active; 1.9% of 340,000 active; AID 651965, 2013; active means well fitted falling curve with a large enough effect; inconclusive means small, poorly fitted or top-dose-only effect; inactive means no such curve, though single readings can be large or run the other way; further: potency means the concentration at half of the fitted maximal effect; the source files actives as falling curves though it sought activators and does not explain the sign; nearly all actives have a fitted effect of over 65% in size
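FRET quenching reversal measured ClpP activation: 10 microg/mL B. subtilis ClpP at pH 8 with the FRET-FV decapeptide, read at 430 nm after 320 nm excitation. The 20-min minus 0-min signal was scaled between DMSO/no-enzyme wells and ADEP (5.8 microM final).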
* marks the source's active call; other numbers are inactive results; i = inactive; ? = inconclusive; . = no result shown. Unless noted, the call rests on the fitted dose curve; in most records, active means well fitted inhibition curve with a large enough effect; inconclusive means small, poorly fitted or top-dose-only effect; inactive means flat fitted curve, though single readings scatter.

SMILES	DRD3 agonist	DT40 TDP1 CPT	D3 antag	TDP1 cell noCPT	IL1B secr inh	ClpP mod
CCOC(=O)c1c(NC(=O)CSc2nnc(-c3ccco3)o2)sc(C)c1C	-3	-29%	19	-20%	47	-3%
O=C(COc1ccc(Br)cc1)NNC(=O)c1ccc(-n2cncn2)c([N+](=O)[O-])c1	0	?	10	16µM*	5	0%
COc1cc(OC)cc(C(=O)Nc2ccc3nc(N4CCCCC4)cc(C)c3c2)c1	6	15µM*	.	16µM*	.	?
COCCn1c(C)cc(C2=NNC(=NC3CC3)SC2)c1C	0	?	4	?	-3	1%
CC(=O)c1ccc(NC(=O)CSC2=Nc3ccccc3N=C(c3ccc(F)cc3)C2)cc1	-3	16µM*	.	9.2µM*	.	-1%
O=C(CCNC(=O)c1ccc(Br)cc1)Nc1ccccc1N1CCCC1	-19	-25%	-22	?	1	-1%
COc1ccc(CCNC(=O)c2ccc(Cl)cc2)cc1OC	5	-8%	-3	?	-19	-3%
CC(=O)Nc1ccc(C(=O)CSc2cc(C)c3cccc(C)c3n2)cc1	41*	?	14	?	0	1%
OCc1nc2ccccc2n1CCOc1ccccc1	2	6%	2	?	-24	0%
COc1cccc(-c2c(C(=O)N/N=C/c3ccoc3)nnn2-c2nonc2N)c1	-11	3%	-16	2%	8	.
COc1ccc(Nc2oc(-c3ccc(COc4ccc(OC)cc4)o3)nc2C#N)cc1	0	-5%	.	-23%	.	16%
O=C(O)COc1ccc(/C=N/NC(=O)C(O)(c2ccccc2)c2ccccc2)cc1	-17	-2%	-2	-11%	-10	1%
Cc1ccc(C)c(Cn2c(SCC(=O)N(C)Cc3ccccc3)nc3ccccc32)c1	-6	26µM*	.	26µM*	.	-3%
COc1ccc(C(=O)NNC(=O)c2ccccn2)cc1	-1	-17%	-13	-25%	-18	1%
CCCCC(=O)Nc1ccc2c(c1)nc(CCN1CCN(c3ccccn3)CC1)n2C	44*	?	-28	-22%	-12	-3%
CN(Cc1nc(-c2ccccc2)no1)C(=O)c1ccco1	1	-2%	1	-24%	27	.
Cc1cccc2sc(NC(=O)CCNS(=O)(=O)c3cccs3)nc12	-4	18µM*	22	26µM*	?	0%
CCOC(=O)C1CCCN(S(=O)(=O)c2ccc3c(c2)CCCN3C(C)=O)C1 (centres undefined)	7	?	.	18µM*	.	0%
COc1ccc(Cl)cc1C(=O)NNC(=O)c1[nH]c(C)c(C(C)=O)c1C	-1	?	7	?	-10	-7%
O=C(Nc1ccccc1)C(Cl)C(=O)c1ccccc1 (centres undefined)	-18	6.5µM*	-17	8.2µM*	?	0%
C/C(=N\Nc1nc(C)cc(-c2ccccc2)n1)c1ccc(F)cc1	1	?	-5	7.3µM*	-15	-1%
COc1ccccc1NC(=O)CSc1ncc2c(n1)-c1cc(Cl)ccc1N(C)S2(=O)=O	-7	7.3µM*	.	10µM*	.	-7%
Cc1cc(Br)cn2c(Cc3ccsc3)c(-c3ccc(F)cc3)nc12	1	-24%	11	15µM*	74	1%
Cc1cccc(C)c1NC(=O)[C@@]1(CC(=O)O)CC(/C=C/c2ccccc2)=NO1	3	-15%	54	-19%	29	.
O=C(Oc1ccc(C(=S)N2CCOCC2)cc1)c1ccccc1F	14	-20%	24	-14%	-1	-1%
SMILES	DRD3 agonist	DT40 TDP1 CPT	D3 antag	TDP1 cell noCPT	IL1B secr inh	ClpP mod
CN(C)CCCN(C(=O)COc1ccccc1)c1nc2cc3c(cc2s1)OCO3	-7	9%	-22	-29%	i	?
Cc1cc(Oc2ccc3ccccc3c2)nc(SCC(=O)c2ccccc2)n1	2	21µM*	44	18µM*	12	0%
COc1ccc(N(CC(=O)NC2CCCCC2)C(=O)CNC(=O)c2ccco2)cc1	-2	0%	?	-19%	17	.
COc1ccccc1CNc1cc(C)nc2nc(-c3ccc(C)cc3)nn12	0	.	.	.	.	50%
O=C(NNC(=O)c1ccccc1Br)c1cnccn1	0	18µM*	13	?	16	1%
COc1ccc2c(C)nc(Nc3nc(C)c(C)c(=O)[nH]3)nc2c1	0	4.6µM*	6	2.9µM*	-100*	-16%
COc1ccc2[nH]c3c(N4CCc5ccccc5C4)ncnc3c2c1	4	1.2µM*	0	1.3µM*	-97*	1%
O=C(NCc1ccccn1)C12CC3CC(CC(C3)C1)C2	-6	16%	-2	?	-4	.
CN(CC(=O)Nc1cccc(F)c1)C(=O)/C=C/c1ccc2ccccc2n1	4	?	13	0%	-51*	-5%
COc1ccc(/C=N/Nc2cc(C)nc3ccc(OC)cc23)c(OC)c1	-3	12µM*	-13	5.8µM*	-104*	-2%
C/C(=N\NC(=O)CSCc1ccccc1Cl)c1cc(O)ccc1O	-14	6.5µM*	-21	5.2µM*	40	1%
CCC(=O)N1CCc2cc(S(=O)(=O)CCC(=O)N3CCN(c4cc(C)ccc4C)CC3)ccc21	-4	?	.	?	.	-1%
O=C1Nc2cc(C(=O)NCCCN3CCOCC3)ccc2S/C1=C/c1cccc(Cl)c1	-16	?	-23	?	-4	1%
N#Cc1c(NC(=O)c2nc3ncccn3n2)sc2c1CCCCC2	5	7%	0	-19%	7	-3%
O=C(Nc1cccc(C(F)(F)F)c1)C1CCN(S(=O)(=O)c2ccc(N3CCCC3=O)cc2)CC1	0	2.6µM*	1	2.1µM*	-19	-3%
